# Six1-Eya2 inh: inhibitors of human Six1/Eya2 interaction; AID 651725; activity change, % (no concentration beside the values); AlphaScreen GST-Six1/His-Eya2 binding, biochemical; hits give low values; hit rate 0.56% among 360,000; Q15475+O00167; in the data active = activity change below about -65%; inconclusive = mostly about -30% to -63%
# Target sequence (O00167 whole entry, looked up): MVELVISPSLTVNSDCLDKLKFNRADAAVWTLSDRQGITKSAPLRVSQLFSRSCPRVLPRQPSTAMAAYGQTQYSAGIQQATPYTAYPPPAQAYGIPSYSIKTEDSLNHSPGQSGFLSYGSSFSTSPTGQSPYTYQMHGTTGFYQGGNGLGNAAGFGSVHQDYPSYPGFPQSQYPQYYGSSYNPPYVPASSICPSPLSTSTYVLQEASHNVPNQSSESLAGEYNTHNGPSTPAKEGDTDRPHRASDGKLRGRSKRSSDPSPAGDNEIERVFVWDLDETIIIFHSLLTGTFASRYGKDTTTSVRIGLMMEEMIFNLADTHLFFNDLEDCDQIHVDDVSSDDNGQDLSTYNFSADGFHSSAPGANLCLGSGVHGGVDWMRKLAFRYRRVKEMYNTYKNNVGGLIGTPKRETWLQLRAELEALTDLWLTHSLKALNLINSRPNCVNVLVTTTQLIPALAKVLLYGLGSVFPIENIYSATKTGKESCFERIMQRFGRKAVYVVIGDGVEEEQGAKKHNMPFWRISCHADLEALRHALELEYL
# Target sequence (Q15475 whole entry, looked up): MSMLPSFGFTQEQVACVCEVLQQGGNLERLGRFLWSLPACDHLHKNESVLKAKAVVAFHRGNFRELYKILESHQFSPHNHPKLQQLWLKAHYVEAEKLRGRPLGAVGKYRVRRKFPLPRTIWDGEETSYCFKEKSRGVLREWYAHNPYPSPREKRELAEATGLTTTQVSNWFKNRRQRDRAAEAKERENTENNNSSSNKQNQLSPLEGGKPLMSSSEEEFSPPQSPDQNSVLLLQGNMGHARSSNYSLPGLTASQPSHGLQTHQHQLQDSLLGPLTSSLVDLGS
#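 Compounds are tested against tagged Six1 and Eya2 proteins bridged by glutathione donor and nickel acceptor beads; after a one-hour incubation at 37 °C without light, AlphaScreen emission is recorded.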
# TDP1 block: TDP1 (human) enzyme inhibition. hit rate 0.28% among 350,000. recombinant TDP1, AlphaScreen DNA substrate cleavage. Potency, µM (titrated, usually from 130 µM), actives largely listed as inhibitors. Q9NUW8; note: nearly all actives have a fitted effect of over 40% in size
#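 Steps: enzyme plus compound, 15 min RT; add biotin/phosphotyrosine-FITC oligonucleotide (15 nM final), react 5 min; add donor/acceptor beads (10 ug/ml final), 10 min; read AlphaScreen. Tdp1 at 1 nM final.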
# TDP1 cell CPT: growth inhibition of DT40 Tdp1-/-;hTDP1 cells with camptothecin (screen for TDP1 inhibitors); AID 686979; hit rate 12% among 420,000; Potency, µM (highest dose often 46.2 µM), actives largely listed as inhibitors; chicken DT40 Tdp1-/-;hTDP1 cells + 20 nM CPT, ATP luminescence, 48 h; note: nearly all actives have a fitted effect of over 55% in size
#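 Chicken DT40 Tdp1-/- cells complemented with human TDP1, 400 cells/well, exposed to compounds plus 20 nM camptothecin for at least 48 h at 37 C; viability read as ATP content by CellTiter-Glo luminescence.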
# CtBP-E1A inh: CtBP/E1A binding inhibition. activity change, % (test concentration not listed). hit rate 0.49% among 340,000. AlphaScreen GST-E1A/His-CtBP binding, 1536-well; hits give low values. AID 651724; in the data active = activity change below about -65%; inconclusive = mostly about -30% to -63%
#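 GST-E1A and His-tagged CtBP (125 nM each as 5X stock) were preincubated with pin-transferred compound for 2 h at 37 °C in the dark, then glutathione donor and nickel acceptor beads were added for 1 h before AlphaScreen reading.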
# DT40 TDP1 no CPT: qHTS for Inhibitors of human tyrosyl-DNA phosphodiesterase 1 (TDP1): qHTS in cells in absence of CPT; DT40 Tdp1-/- hTDP1 cells, no CPT, ATP luminescence, 48 h; Potency, µM (series often up to 46.2 µM), actives largely listed as inhibitors; AID 686978, 2013; hit rate 15% among 420,000; note: nearly all actives have a fitted effect of over 55% in size
#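 Growth kinetics read by CellTiter-Glo luminescence after ≥48 hr at 37 °C. Cells: DT40 Tdp1-/- stably carrying human TDP1, 400 per well, compound exposure in the absence of CPT (DMSO vehicle).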
# IL-1B inflam inh: blocks inflammasome-driven IL-1 beta release | THP-1 LPS/ATP IL-1B secretion, AlphaLISA, 16 h; hits give low values | hit rate 4.7% among 360,000 | AID 743279 | activity change, % at 57.5 µM; in the data active = activity change below about -50%; inconclusive = mostly about -30% to -49%
#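 THP-1 cells pretreated 1 hr with compounds (up to 57.5 uM final), then stimulated with LPS (250 ng/mL final) plus ATP (1.25 mM final); secreted IL-1B measured by AlphaLISA after 16 hr, decreased signal indicating inhibition.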
# Numbers stand for hits; n = inactive; u = inconclusive; x = not tested or not shown; ! = not active in a repeat; [ ] = dose if it differs, or a comment. This is a sample that favours compounds with a hit; in the whole collection about 18% have one here. Unless noted, calls come from the whole dose curve; as a rule, active = well fitted curve in the direction sought with a large enough effect; inconclusive = small, poorly fitted or top-dose-only effect, or another doubt; inactive = no such curve, though single readings can be large; an effect the other way counts as inactive or inconclusive.
SMILES,Six1-Eya2 inh,TDP1 block,TDP1 cell CPT,CtBP-E1A inh,DT40 TDP1 no CPT,IL-1B inflam inh
O=c1[nH]c(SCc2ccccc2)nc2ccsc12,n,n,n,n,n,n
OC(CNCCc1ccccc1)COc1ccc(OCC(O)CNCCc2ccccc2)cc1 (stereo not given),n,n,n,n,16.4µM,-91.1
COc1cccc(C(=O)N2CCC[C@H]2C(=O)N2CCC[C@H]2C(=O)N(C)Cc2ccccc2)c1,n,x,n,n,n,n
CC(C)(CO)NCc1c(OCc2ccc(Cl)cc2)ccc2ccccc12,n,x,u,n,u,-106
Cc1c(Cl)cccc1NC(=O)C1CC(=O)N(C2CCCC2)C1 (stereo not given),n,x,n,n,n,-57.8
C=CCN1C(=O)C(CC(=O)Nc2ccc(OCC)cc2)N(Cc2ccccn2)C1=S (stereo not given),n,n,n,n,u,n
Cn1ncc2c(NNC(=O)c3ccc(O)cc3)ncnc21,n,n,n,x,n,n
NNC(=O)c1cc2cc(Oc3ccccc3)ccc2[nH]1,n,x,n,n,n,n
CCOc1ccc(Nc2nc(C)c(NC(=O)c3cccc(OC)c3)c(Nc3ccc(OCC)cc3)n2)cc1,x,n[12.3 µM],1.46µM,x,2.31µM,x
CCSc1nnc(NC(=O)CSc2nnc(CNC(=O)c3ccccc3F)o2)s1,n,n,n,n,n,n
O=C(/C=C\c1ccco1)Nc1nc(-c2ccc3ccccc3c2)cs1,n,n,u,n,u,-72
Cc1cc(NC(=O)c2cnn(-c3ccccc3)c2-n2cccc2)ccc1Br,x,n,18µM,x,u,x
CC(C)C[C@H](NC(=O)c1[nH]cnc1C(=O)N[C@@H](Cc1ccccc1)C(=O)OCc1ccccc1)C(=O)OC(C)(C)C,n,x,21µM,n,21µM,n
COc1ccc(C(C(=O)NC2CCCC2)N(C(=O)Cc2cccs2)C2CC2)cc1OC (stereo not given),n,x,n,n,n,n
COCCN1Cc2cccc(C(=O)Nc3ccc(Cl)cc3Cl)c2C1=O,x,n,n,x,u,x
Clc1cccc(CSc2nnc(-c3ccccn3)n2Cc2ccco2)c1,n,n,16.4µM,n,16.4µM,n
COc1ccc2[nH]c(C(=O)O)c(NS(=O)(=O)c3ccc(C)c(C)c3)c2c1,n,n,n,n,n,n
CC1=CN2C(=NC(=O)CC2(C)C(=O)N(CC(=O)NC2CCCC2)Cc2ccc(Cl)cc2)C=C1 (stereo not given),n,n[0.0935 µM],n,n,n,n
CC1=CCC2C(=O)N(c3nc4ccccc4n3C)C(=O)C2C1 (stereo not given),n,40µM,n,n,n,n
CCOC(=O)C1CCCN(C(=O)c2ccc(Cn3c(=S)[nH]c4cc(C(=O)OC)ccc4c3=O)cc2)C1 (stereo not given),n,n,u,n,25.9µM,n
CCN(CC)c1nn2c(=O)c(C(=O)NCCc3cccc(C)c3)cnc2s1,x,n,u,x,u,x
Cc1cccc(OCc2nnc(SCC(=O)c3ccccc3)o2)c1,n,n,n,n,n,n
CCOc1ccc(Oc2ccccc2NC(=O)C2=COCCO2)cc1,n,n,16µM,n,u,n
C=CCc1c(C)nc2nc(SCC(=O)Nc3ccc(C)c(C)c3)nn2c1C,x,n,u,x,n,x
COc1ccc(CCNC(=O)c2cn3ccc(C)cc3n2)cc1OC,n,n,u,x,16.4µM,n
SMILES,Six1-Eya2 inh,TDP1 block,TDP1 cell CPT,CtBP-E1A inh,DT40 TDP1 no CPT,IL-1B inflam inh
Cc1cc(=O)[nH]c(N2CCOCC2)n1,n,n,n,n,n,n
Cc1ccc(C)c(S(=O)(=O)N2CCCCC2CCNC(=O)C(=O)NCCc2ccco2)c1 (stereo not given),n,n,u,n,u,n
O=C(COc1ccccc1)N[C@@H]1c2ccccc2CC[C@@H]1OCc1ccccc1,n,n,u,n,n,n
COC(=O)c1cccc(COC(=O)CNC(=O)c2ccco2)c1,n,n,n,n,n,n
COc1cccc(-c2nnc(SCC(=O)Nc3ccc(S(N)(=O)=O)cc3)n2C)c1,n,n,n,n,u,n
CC(=O)N1CCN(c2ccc(NCc3ccc(F)cc3)cc2)CC1,n,n,n,n,n,n
CCOc1cccc(C(=O)Nc2ccc(NC(=O)c3ccc(Br)cc3)cc2)c1,x,n[12.3 µM],n,x,n,x
Fc1ccc(-c2csc3ncnc(N4CCc5ccccc5C4)c23)cc1,n,n,16µM,n,u,n
CC(=O)NCCNc1ncncc1-c1ccccc1C(F)(F)F,x,31.6µM,n,x,n,x
CC(NC(=O)c1ccco1)C(=O)N(C)Cc1ccc(C(F)(F)F)cc1 (stereo not given),n,n,n,n,u,n
COCCNc1nc(NCc2ccccc2OC)c2sccc2n1,n,x,23µM,n,16µM,n
CC1CCCC(NC(=O)CSc2nnc(-c3cccnc3)n2N)C1C (stereo not given),n,n,n,n,n,n
COc1ccc(C(=O)Nc2nc3ccccc3s2)cc1OC,n,n,n,n,n,-87.5
S=C(SSC(=S)N1CCOCC1)N1CCOCC1,n,x,0.0461µM,n,0.0259µM,n
COc1ccc(/C(C)=N/Nc2nccnc2Cl)cc1,n,n,n,n,n,-51.6
COCCNC(=O)CSc1nc2ccccc2c(=O)n1CCC(=O)NCCc1ccc(OC)c(OC)c1,n,n,n,n,n,n
Cc1cccc(/C=C/c2onc(C)c2S(=O)(=O)N2CCC(C(=O)NC(C)(C)C)CC2)c1,n,x,u,n,u,n
CCN(CC(=O)Nc1ccccc1OC)C(=O)c1ccc2[nH]c3c(c2c1)CC(C)CC3 (stereo not given),n,n,18.4µM,n,u,n
Cc1sc(NC(=O)c2cccc([N+](=O)[O-])c2)c(C(N)=O)c1-c1ccc(C(C)(C)C)cc1,n,n,u,n,20.6µM,n
CCOc1ccc(-c2nc(-c3ccccc3)c(-c3ccccc3)[nH]2)cc1OCC,x,n,20.6µM,x,18.4µM,x
COc1ccccc1C(=O)NCCc1c(C)[nH]c2c(C)ccc(F)c12,n,n,n,n,n,n
CCN1CCN(c2c(C(=O)c3ccc(OC)cc3)cnc3ccccc23)CC1,n,n,n,n,n,n
O=C(COC(=O)CC1CCCC1)Nc1ccc(OC(F)F)cc1,n,n,n,n,n,n
Cc1ccc(NC(=O)Nc2nnc(-c3ccncc3)s2)cc1C,n,n,21µM,n,13µM,n
Cn1c(=O)c2c(nc(CN3CCN(c4ccc(F)cc4)CC3)n2Cc2ccccc2F)n(C)c1=O,n,n,10.3µM,n,8.2µM,n
Cc1ccc(NC(=O)CN(C)C2CCCCC2)cc1Cl,n,n,n,n,u,u
Cc1cc(NC2CCCCC2)nc(NCc2ccccc2)n1,n,n,4.6µM,n,4.6µM,-74

# Screening results from PubChem.
